Reference: article PMC5540273 (PLoS ONE, 2017)
Several values for one entry are separate records, joined by “and”; a condition that tells them apart may be missing. Equal values may be shown once. Read-outs that look alike come from different tables or passages of the source.

Experiments:
PIM1 = conditions: n = 1
PIM2 = conditions: concentration: 1 μM, replicates: in singlicate; n = 1
PIM3 = conditions: n = 1
PIP5K1A = conditions: concentration: 1 μM, replicates: in singlicate; n = 1
PIP5K1C = conditions: n = 1
PIP5K2B = conditions: n = 1
PIP5K2C = system: T1, PIP5K2C; conditions: n = 1
T1 construct: gene PIP4K2C

PKAC-alpha = system: T2, PKAC-alpha; conditions: n = 1
T2 construct: gene PRKACA

PKAC-beta = system: T3, PKAC-beta; conditions: n = 1
T3 construct: gene PRKACB

PKMYT1 = conditions: n = 1
PKN1 = conditions: n = 1
PKN2 = conditions: concentration: 1 μM, replicates: in singlicate; n = 1
PLK1 = conditions: n = 1
PLK2 = conditions: concentration: 1 μM, replicates: in singlicate; n = 1
PLK3 = conditions: concentration: 1 μM, replicates: in singlicate; n = 1
PLK4 = conditions: n = 1
PRKCD = conditions: concentration: 1 μM, replicates: in singlicate; n = 1
PRKCE = conditions: n = 1
PRKCH = conditions: n = 1
PRKCI = conditions: n = 1
[1] = concentration: 1 μM, replicates: in singlicate
[2] = concentration: 1 μM,replicates: in singlicate, 1 µM
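Also: KINOMEscan kinase panel screen.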

Cl.NC(=O)c1cccc(Nc2nccc(Nc3ccc(Oc4cccc(Cl)c4)c(Cl)c3)n2)c1 [GW659008]
%Inh (PIM1; [1]): 15% | %Inh (PIM2): 0% | %Inh (PIM3; [1]): 1% | %Inh (PIP5K1A): 15% | %Inh (PIP5K1C; [1]): 45% | %Inh (PIP5K2B; [1]): 32% | %Inh (PIP5K2C; [1]): 60% | %Inh (PKAC-alpha; [1]): 0% | %Inh (PKAC-beta; [1]): 0% | %Inh (PKMYT1; [1]): 0% | %Inh (PKN1; [1]): 0% | %Inh (PKN2): 0% | %Inh (PLK1; [1]): 5% | %Inh (PLK2): 0% | %Inh (PLK3): 0% | %Inh (PLK4; [1]): 0% | %Inh (PRKCD): 27% | %Inh (PRKCE; [1]): 27% | %Inh (PRKCH; [1]): 10% | %Inh (PRKCI; [1]): 10%

Cl.Oc1ccc(-c2nc(-c3ccccc3)[nH]c2-c2ccncc2)cc1 [SB-428218]
%Inh (PIM1; [1]): 44% | %Inh (PIM2): 0% | %Inh (PIM3; [1]): 42% | %Inh (PIP5K1A): 72% | %Inh (PIP5K1C; [1]): 49% | %Inh (PIP5K2B; [1]): 0% | %Inh (PIP5K2C; [1]): 58% | %Inh (PKAC-alpha; [1]): 0% | %Inh (PKAC-beta; [1]): 16% | %Inh (PKMYT1; [1]): 14% | %Inh (PKN1; [1]): 0% | %Inh (PKN2): 0% | %Inh (PLK1; [1]): 0% | %Inh (PLK2): 0% | %Inh (PLK3): 0% | %Inh (PLK4; [1]): 0% | %Inh (PRKCD): 0% | %Inh (PRKCE; [1]): 33% | %Inh (PRKCH; [1]): 0% | %Inh (PRKCI; [1]): 12%

O=C(O)COc1ncnc2cc(-c3ccc4[nH]ncc4c3)sc12
%Inh (PIM1; [1]): 0% | %Inh (PIM2): 0% | %Inh (PIM3; [1]): 7% | %Inh (PIP5K1A): 0% | %Inh (PIP5K1C; [1]): 0% | %Inh (PIP5K2B; [1]): 17% | %Inh (PIP5K2C; [1]): 0% | %Inh (PKAC-alpha; [1]): 0% | %Inh (PKAC-beta; [1]): 4% | %Inh (PKMYT1; [1]): 0% | %Inh (PKN1; [1]): 30% | %Inh (PKN2): 19% | %Inh (PLK1; [1]): 2% | %Inh (PLK2): 18% | %Inh (PLK3): 12% | %Inh (PLK4; [1]): 15% | %Inh (PRKCD): 19% | %Inh (PRKCE; [1]): 10% | %Inh (PRKCH; [1]): 0% | %Inh (PRKCI; [1]): 3%

Cc1cccc(-c2nc(Nc3ccc4[nH]ncc4c3)c3ccccc3n2)n1 [GW857175]
%Inh (PIM1; [1]): 5% | %Inh (PIM2): 38% | %Inh (PIM3; [1]): 0% | %Inh (PIP5K1A): 0% | %Inh (PIP5K1C; [1]): 0% | %Inh (PIP5K2B; [1]): 42% | %Inh (PIP5K2C; [1]): 0% | %Inh (PKAC-alpha; [1]): 34% | %Inh (PKAC-beta; [1]): 0% | %Inh (PKMYT1; [1]): 19% | %Inh (PKN1; [1]): 10% | %Inh (PKN2): 0% | %Inh (PLK1; [1]): 11% | %Inh (PLK2): 12% | %Inh (PLK3): 15% | %Inh (PLK4; [1]): 8% | %Inh (PRKCD): 11% | %Inh (PRKCE; [1]): 0% | %Inh (PRKCH; [1]): 0% | %Inh (PRKCI; [1]): 33%

COC(=O)c1c(-c2ccccc2)c2cc(OC)ccc2c(=O)n1Cc1ccccc1
%Inh (PIM1; [1]): 18% | %Inh (PIM2): 2% | %Inh (PIM3; [1]): 20% | %Inh (PIP5K1A): 16% | %Inh (PIP5K1C; [1]): 14% | %Inh (PIP5K2B; [1]): 38% | %Inh (PIP5K2C; [1]): 0% | %Inh (PKAC-alpha; [1]): 21% | %Inh (PKAC-beta; [1]): 0% | %Inh (PKMYT1; [1]): 2% | %Inh (PKN1; [1]): 4% | %Inh (PKN2): 0% | %Inh (PLK1; [1]): 0% | %Inh (PLK2): 25% | %Inh (PLK3): 20% | %Inh (PLK4; [1]): 19% | %Inh (PRKCD): 19% | %Inh (PRKCE; [1]): 12% | %Inh (PRKCH; [1]): 9% | %Inh (PRKCI; [1]): 0%

O=C(Nc1ccc2c(c1)OCO2)NC1CCN(c2ccnc(Nc3ccc(F)cc3)n2)C1 (centres unmarked) [GSK1379724]
%Inh (PIM1; [1]): 0% | %Inh (PIM2): 0% | %Inh (PIM3; [1]): 0% | %Inh (PIP5K1A): 34% | %Inh (PIP5K1C; [1]): 32% | %Inh (PIP5K2B; [1]): 13% | %Inh (PIP5K2C; [1]): 23% | %Inh (PKAC-alpha; [1]): 0% | %Inh (PKAC-beta; [1]): 0% | %Inh (PKMYT1; [1]): 15% | %Inh (PKN1; [1]): 4% | %Inh (PKN2): 0% | %Inh (PLK1; [1]): 0% | %Inh (PLK2): 0% | %Inh (PLK3): 0% | %Inh (PLK4; [1]): 0% | %Inh (PRKCD): 0% | %Inh (PRKCE; [1]): 7% | %Inh (PRKCH; [1]): 0% | %Inh (PRKCI; [1]): 0%

COc1ccccc1-c1ccc2c(NC(=O)C3CC3)n[nH]c2n1 [SB-711239]
%Inh (PIM1; [1]): 13% | %Inh (PIM2): 0% | %Inh (PIM3; [1]): 0% | %Inh (PIP5K1A): 41% | %Inh (PIP5K1C; [1]): 53% | %Inh (PIP5K2B; [1]): 30% | %Inh (PIP5K2C; [1]): 19% | %Inh (PKAC-alpha; [1]): 6% | %Inh (PKAC-beta; [1]): 2% | %Inh (PKMYT1; [1]): 0% | %Inh (PKN1; [1]): 12% | %Inh (PKN2): 2% | %Inh (PLK1; [1]): 10% | %Inh (PLK2): 0% | %Inh (PLK3): 0% | %Inh (PLK4; [1]): 0% | %Inh (PRKCD): 0% | %Inh (PRKCE; [1]): 3% | %Inh (PRKCH; [1]): 27% | %Inh (PRKCI; [1]): 0%

CSc1nn2c(=O)cc(N3CCOCC3)nc2n1Cc1cccc(C(F)(F)F)c1C [GSK2363608]
%Inh (PIM1; [2]): 0% and 34% | %Inh (PIM2): 0% | %Inh (PIM3; [2]): 0% and 27% | %Inh (PIP5K1A): 0% | %Inh (PIP5K1C; [2]): 30% and 0% | %Inh (PIP5K2B; [2]): 1% and 4% | %Inh (PIP5K2C; [2]): 6% and 8% | %Inh (PKAC-alpha; [2]): 50% and 0% | %Inh (PKAC-beta; [2]): 64% and 0% | %Inh (PKMYT1; [2]): 13% and 19% | %Inh (PKN1; [2]): 14% and 0% | %Inh (PKN2): 0% | %Inh (PLK1; [2]): 25% and 8% | %Inh (PLK2): 0% | %Inh (PLK3): 0% | %Inh (PLK4; [2]): 11% and 0% | %Inh (PRKCD): 0% | %Inh (PRKCE; [2]): 18% and 0% | %Inh (PRKCH; [2]): 20% and 0% | %Inh (PRKCI; [2]): 13% and 18%

O=C(Nc1n[nH]c2cc(-c3cccc(F)c3F)ccc12)C1CC1 [SB-733894]
%Inh (PIM1; [1]): 8% | %Inh (PIM2): 0% | %Inh (PIM3; [1]): 32% | %Inh (PIP5K1A): 0% | %Inh (PIP5K1C; [1]): 0% | %Inh (PIP5K2B; [1]): 0% | %Inh (PIP5K2C; [1]): 0% | %Inh (PKAC-alpha; [1]): 0% | %Inh (PKAC-beta; [1]): 0% | %Inh (PKMYT1; [1]): 40% | %Inh (PKN1; [1]): 39% | %Inh (PKN2): 6% | %Inh (PLK1; [1]): 0% | %Inh (PLK2): 26% | %Inh (PLK3): 13% | %Inh (PLK4; [1]): 22% | %Inh (PRKCD): 7% | %Inh (PRKCE; [1]): 0% | %Inh (PRKCH; [1]): 0% | %Inh (PRKCI; [1]): 21%

Nc1ncnc2[nH]c(-c3ccccc3)nc12 [AH5015]
%Inh (PIM1; [1]): 0% | %Inh (PIM2): 0% | %Inh (PIM3; [1]): 21% | %Inh (PIP5K1A): 0% | %Inh (PIP5K1C; [1]): 29% | %Inh (PIP5K2B; [1]): 0% | %Inh (PIP5K2C; [1]): 21% | %Inh (PKAC-alpha; [1]): 1% | %Inh (PKAC-beta; [1]): 7% | %Inh (PKMYT1; [1]): 0% | %Inh (PKN1; [1]): 0% | %Inh (PKN2): 0% | %Inh (PLK1; [1]): 2% | %Inh (PLK2): 16% | %Inh (PLK3): 0% | %Inh (PLK4; [1]): 99.9% | %Inh (PRKCD): 0% | %Inh (PRKCE; [1]): 14% | %Inh (PRKCH; [1]): 18% | %Inh (PRKCI; [1]): 0%
